The panel holds about 83,000 compounds, 20% with a hit somewhere; the sample as a whole holds those more often.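 Method: cells in 96-well plates; compound added at one concentration; 48 h incubation; percent growth measured; values under 10 scored active.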 Values without a mark were called inactive. Activity calls are given as the source filed them.
system: A549/ATCC NSCLC; assay: NCI-60 one-dose screen, 48 h (100 = growth as untreated, 0 = no growth, -100 = all killed); conditions: 10 µM unless noted

| SMILES | growth |
| --- | --- |
| CC(=O)O[C@H]1C(=O)[C@@]2(C)C([C@H](OC(=O)c3ccccc3)[C@]3(O)C[C@H](OC(=O)[C@H](O)[C@@H](NC(=O)c4ccccc4)c4ccccc4)C(C)=C1C3(C)C)[C@]1(OC(C)=O)CO[C@@H]1C[C@@H]2O (stereo partly specified) | 13.1% |
| CCCCCCCC/C=C/CCCCCCCC1=NC(C)(C)CN1CC(C)O (stereo unspecified) | 27.9% |
| COc1cc(C2NC(c3ccc(Cl)cc3)C(C)C(=NC(=O)c3cnccn3)C2C)cc(OC)c1OC (stereo unspecified) | 98.8% |
| C[C@@H]1CC[C@H]2[C@@H](C)C(O)O[C@@H]3O[C@]4(C)CC[C@@H]1[C@]32OO4 (stereo partly specified) | 41.5% |
| C/C(=C\CCc1ccsc1)CC/C=C(\C)CCCN1CCN(CCO)CC1 | 44.8% |
| CN1COc2ccc3ccccc3c2C1 | 97.4% |
| COc1ccc(-c2cnnn2-c2cc(OC)c3c(c2)OCO3)cc1 | 18.3% |
| Nc1c2ccccc2nc2ccccc12 (tested in a mixture with another compound) | 4.37% (active) |
| CCOC(=O)C1=C(C)N2C(=NC3=C(CCC/C3=C\c3ccc(Cl)cc3)C2c2ccc(Cl)cc2)S1 (stereo unspecified) | 5.11% (active) |
| C=C(C)[C@H]1CC/C(C)=C/CC[C@]2(C)O[C@H]2CC/C(C=O)=C\C1O (stereo partly specified) | 108% |
| CCN(CC)CCCCNc1c2ccccc2[n+](C)c2c1[nH]c1ccccc12 | 2.8% (active) |
| Cn1cc(-c2csc(-c3c[nH]c4ncccc34)n2)c2cc(F)cnc21 | 85.3% |
| Nc1ccccc1-c1ccc([N+](=O)[O-])cc1 | 63.3% |
| Cc1ccc(NC(=O)Nc2ccc(-c3cccnc3)cc2N2CCC(CO)CC2)cc1 | 7.01% (active) |
| NNC(=O)C1CC2c3ccccc3C1c1ccccc12 (stereo unspecified) | 113% |
| O=C(OC[C@H]1O[C@H](OC(=O)c2cc(O)c(O)c(OC(=O)c3cc(O)c(O)c(O)c3)c2)[C@H](OC(=O)c2cc(O)c(O)c(OC(=O)c3cc(O)c(O)c(O)c3)c2)[C@@H](OC(=O)c2cc(O)c(O)c(OC(=O)c3cc(O)c(O)c(O)c3)c2)[C@@H]1OC(=O)c1cc(O)c(O)c(OC(=O)c2cc(O)c(O)c(O)c2)c1)c1cc(O)c(O)c(OC(=O)c2cc(O)c(O)c(O)c2)c1 | 34% |
| NS(=O)(=O)c1ccc(NC2=C(Cl)C(=O)c3ccccc3C2=O)cc1 | 112% |

| SMILES | growth |
| --- | --- |
| CCOC(=O)C1=C(COCCN)NC(C)=C(C(=O)OC)C1c1ccccc1Cl (stereo unspecified) | 71.8% |
| Cc1cc2c(C#N)n3c(c2cc1C)C(=O)C(c1ccccc1)Oc1ccccc1-3 (stereo unspecified) | 4.49% (active) |
| CN(C)c1nc(N)nc(Cn2c(-c3nonc3N)nc3ccccc32)n1 | 86.7% |
| COC(=O)[C@]1(C(C)C)N[C@H](c2cn(-c3ccccc3)nc2-c2ccccc2)[C@@H]2C(=O)N(c3ccc(Cl)cc3)C(=O)[C@@H]21 | 101% |
| CCOC(=O)/C(=C/c1ccccc1)C(=O)c1ccccc1 | 79.8% |
| Cn1cnc([N+](=O)[O-])c1S(=O)(=O)Oc1ccc(Cl)cc1 | 96% |
| O=C(/C=C/c1ccccc1Cl)c1ccc(O)cc1 | 41.8% |
| Cn1c(=O)c2nc(SCc3ccccc3)n(C)c2n(C)c1=O | 99.2% |
| COc1ccc2c(c1)nc(N)c1c3ccccc3cn21 | 75.9% |
| O=C(/C(=C/c1cccc([N+](=O)[O-])c1)c1ccccc1)c1ccccc1 | 53.6% |
| CCCCCCCC/C=C\CCCCCCCCOc1ccccc1CC(=O)NCC[N+]1(C)CCCC1 | 75% |
| O=C(C(=O)N1CCCCC1)c1ccc(OC2OC(CO)C(O)C(O)C2O)cc1 (stereo unspecified) | 101% |
| CCC(C)(C)C(=O)O[C@H]1C[C@@H](C)C=C2C=C[C@H](C)[C@H](CC[C@@H]3C[C@@H](O)CC(=O)O3)[C@H]21 | 67.5% |
| COc1ccc2[nH]cc(/C=C3/C(=O)Nc4ccc(F)cc43)c2c1 | 72.3% |
| C[C@]12CC[C@@H]3c4ccc(O)cc4CC[C@H]3[C@@H]1CC[C@@H]2NS(=O)(=O)c1cccc(Br)c1 | 43.2% |
| NC(=O)NN=C(C1CC1)C1CC1 | 103% |
| CCC1=C(c2ccc(OC)cc2)C(C)(C)Oc2c1ccc(O)c2CN1CCCC1 | 67.1% |

system: 786-0 renal; assay: as above; conditions: 10 µM unless noted

| SMILES | growth |
| --- | --- |
| CC(=O)O[C@H]1C(=O)[C@@]2(C)C([C@H](OC(=O)c3ccccc3)[C@]3(O)C[C@H](OC(=O)[C@H](O)[C@@H](NC(=O)c4ccccc4)c4ccccc4)C(C)=C1C3(C)C)[C@]1(OC(C)=O)CO[C@@H]1C[C@@H]2O (stereo partly specified) | 17.6% |
| CCCCCCCC/C=C/CCCCCCCC1=NC(C)(C)CN1CC(C)O (stereo unspecified) | 59% |
| COc1cc(C2NC(c3ccc(Cl)cc3)C(C)C(=NC(=O)c3cnccn3)C2C)cc(OC)c1OC (stereo unspecified) | 91.6% |
| C[C@@H]1CC[C@H]2[C@@H](C)C(O)O[C@@H]3O[C@]4(C)CC[C@@H]1[C@]32OO4 (stereo partly specified) | 46.1% |
| C/C(=C\CCc1ccsc1)CC/C=C(\C)CCCN1CCN(CCO)CC1 | 32.8% |
| CN1COc2ccc3ccccc3c2C1 | 91% |
| COc1ccc(-c2cnnn2-c2cc(OC)c3c(c2)OCO3)cc1 | 42.3% |
| Nc1c2ccccc2nc2ccccc12 (tested in a mixture with another compound) | 32.5% |
| CCOC(=O)C1=C(C)N2C(=NC3=C(CCC/C3=C\c3ccc(Cl)cc3)C2c2ccc(Cl)cc2)S1 (stereo unspecified) | -0.562% (active) |
| C=C(C)[C@H]1CC/C(C)=C/CC[C@]2(C)O[C@H]2CC/C(C=O)=C\C1O (stereo partly specified) | 115% |
| CCN(CC)CCCCNc1c2ccccc2[n+](C)c2c1[nH]c1ccccc12 | -7.1% (active) |
| Cn1cc(-c2csc(-c3c[nH]c4ncccc34)n2)c2cc(F)cnc21 | 90.5% |
| Nc1ccccc1-c1ccc([N+](=O)[O-])cc1 | 46.7% |
| Cc1ccc(NC(=O)Nc2ccc(-c3cccnc3)cc2N2CCC(CO)CC2)cc1 | -8.69% (active) |
| NNC(=O)C1CC2c3ccccc3C1c1ccccc12 (stereo unspecified) | 105% |
| O=C(OC[C@H]1O[C@H](OC(=O)c2cc(O)c(O)c(OC(=O)c3cc(O)c(O)c(O)c3)c2)[C@H](OC(=O)c2cc(O)c(O)c(OC(=O)c3cc(O)c(O)c(O)c3)c2)[C@@H](OC(=O)c2cc(O)c(O)c(OC(=O)c3cc(O)c(O)c(O)c3)c2)[C@@H]1OC(=O)c1cc(O)c(O)c(OC(=O)c2cc(O)c(O)c(O)c2)c1)c1cc(O)c(O)c(OC(=O)c2cc(O)c(O)c(O)c2)c1 | 18.5% |
| NS(=O)(=O)c1ccc(NC2=C(Cl)C(=O)c3ccccc3C2=O)cc1 | 104% |
| CCOC(=O)C1=C(COCCN)NC(C)=C(C(=O)OC)C1c1ccccc1Cl (stereo unspecified) | 70.1% |
| Cc1cc2c(C#N)n3c(c2cc1C)C(=O)C(c1ccccc1)Oc1ccccc1-3 (stereo unspecified) | 41.7% |

| SMILES | growth |
| --- | --- |
| CN(C)c1nc(N)nc(Cn2c(-c3nonc3N)nc3ccccc32)n1 | 99.2% |
| COC(=O)[C@]1(C(C)C)N[C@H](c2cn(-c3ccccc3)nc2-c2ccccc2)[C@@H]2C(=O)N(c3ccc(Cl)cc3)C(=O)[C@@H]21 | 81.9% |
| CCOC(=O)/C(=C/c1ccccc1)C(=O)c1ccccc1 | 80.5% |
| Cn1cnc([N+](=O)[O-])c1S(=O)(=O)Oc1ccc(Cl)cc1 | 94.4% |
| O=C(/C=C/c1ccccc1Cl)c1ccc(O)cc1 | 85% |
| O=C(Cc1ccccn1)C(F)(F)C(F)(F)C(F)(F)F | 104% |
| Cn1c(=O)c2nc(SCc3ccccc3)n(C)c2n(C)c1=O | 109% |
| COc1ccc2c(c1)nc(N)c1c3ccccc3cn21 | 92.7% |
| O=C(/C(=C/c1cccc([N+](=O)[O-])c1)c1ccccc1)c1ccccc1 | 68.4% |
| CCCCCCCC/C=C\CCCCCCCCOc1ccccc1CC(=O)NCC[N+]1(C)CCCC1 | 80.8% |
| O=C(C(=O)N1CCCCC1)c1ccc(OC2OC(CO)C(O)C(O)C2O)cc1 (stereo unspecified) | 106% |
| O=NC1CC=CCC1c1ccccc1 (stereo unspecified) | 106% |
| CCC(C)(C)C(=O)O[C@H]1C[C@@H](C)C=C2C=C[C@H](C)[C@H](CC[C@@H]3C[C@@H](O)CC(=O)O3)[C@H]21 | 51.5% |
| COc1ccc2[nH]cc(/C=C3/C(=O)Nc4ccc(F)cc43)c2c1 | 115% |
| C[C@]12CC[C@@H]3c4ccc(O)cc4CC[C@H]3[C@@H]1CC[C@@H]2NS(=O)(=O)c1cccc(Br)c1 | 70.3% |
| NC(=O)NN=C(C1CC1)C1CC1 | 107% |
| CCC1=C(c2ccc(OC)cc2)C(C)(C)Oc2c1ccc(O)c2CN1CCCC1 | 34.2% |
| CN(C)c1ccc(/C=C\c2ccnc3ccccc23)cc1 | 65.1% |

Source: PubChem BioAssay (NCI)
